Assay results published in PubChem BioAssay AID1259240 (Keith Lab, Institute of Cancer Science, University of …, 2017).
Unmarked numbers belong to inactive results. Active and inactive are the calls of the source. Cut-off read from the data, not from the text of the source: active = fold change mostly below about -2 (no sharp cut-off); inactive = mostly above about -1.8.

Test: modulation of TERT promoter-driven luciferase – cell-based, luciferase reporter, human, primary screen (AID 1259240)
Settings: A2780 TERT promoter luciferase reporter, 16 h; at 20 µM, fold versus average of vehicle-only wells

Row | SMILES | fold change | outcome
1 | COC(=O)CN1C(=O)CN(c2nc(C)cc(C)n2)C1=O | -1.08 | 
2 | O=C(O)CCN1C(=O)c2ccccc2S1(=O)=O | -1.2 | 
3 | Cc1sc(-c2c(C#N)c(N)nc3c2CCCC3)cc1Br | -4.77 (active) | 
4 | CC1(C)CC(=O)c2sc(NC(=O)C(C)(C)C)nc2C1 | 1.32 | 
5 | CCOC(=O)N1CCN(c2nc3ccccc3n3cnnc23)CC1 | 1.59 | 
6 | CCc1ccc(S(=O)(=O)n2c(C)nc3ccccc32)cc1 | -2.42 (active) | 
7 | COc1ccc(-c2cc3ccccc3n2CC(O)CN2CCN(CCO)CC2)cc1 (centres undefined) | -1.49 | 
8 | O=C(CC1(O)C(=O)Nc2ccccc21)c1cc2ccccc2o1 (centres undefined) | 1.08 | 
9 | O=C(Nc1ccc(F)cc1)c1c[nH]n2c(=O)cc(C3CCNCC3)nc12 | -1.37 | 
10 | Cc1cc(C)cc(-c2nc(-c3cccnc3)no2)c1 | -2.32 (active) | 
11 | COc1ccc(-c2noc(-c3cc(OC)c(OC)cc3OC)n2)cc1 | 1.46 | 
12 | O=C(CSc1ncnc2ccccc12)NCc1ccc2c(c1)OCO2 | -1.09 | 
13 | COc1ccc2oc(=O)c(S(=O)(=O)c3ccc(C(C)C)cc3)cc2c1 | 1.21 | 
14 | Cc1cc(C)cc(NC2=C(N3CCOCC3)C(=O)c3ccccc3C2=O)c1 | -1.02 | 
15 | COc1ccc(Br)cc1/C=c1\sc2nc(-c3ccco3)nn2c1=O | 1.22 | 
16 | O=C(Nc1ccc(F)cc1)C(=O)Nc1ccc2nc3n(c(=O)c2c1)CCCCC3 | -1.07 | 
17 | CCOc1ccc(Oc2nc(NC(C)(C)C)nc(N3CCOCC3)n2)nn1 | 1.49 | 
18 | NC(=O)c1c(NC(=O)c2cc(-c3ccc(O)cc3)on2)sc2c1CCCC2 |  | inactive
19 | O=C1CC(c2ccc(F)c(F)c2)c2cc3c(cc2N1)OCO3 (centres undefined) | 1.27 | 
20 | COC(=O)c1ccc(C2NC(=O)c3n[nH]c(C)c32)cc1 (centres undefined) | -1.08 | 

Row | SMILES | fold change | outcome
21 | CC1=CC(=O)OC1Cc1ccc2ccccc2n1 (centres undefined) | -1.06 | 
22 | O=C(Cn1c(=O)oc2cc(S(=O)(=O)NC3CCCC3)ccc21)N1CCCC1 | -1.19 | 
23 | C=CCn1c(NCCN(CC)CC)nc2c1c(=O)[nH]c(=O)n2C | 1.22 | 
24 | CCOC(=O)N1CCC(Nc2c(N(C)C3CCCCC3)c(=O)c2=O)CC1 | 1.05 | 
25 | CCN1CCN(C(=O)CSc2nc(-c3ccco3)cc(C(F)(F)F)n2)CC1 | -1.46 | 
26 | CN1C(=O)C2ON(c3ccc(Cl)cc3)C(c3cccs3)C2C1=O (centres undefined) | -1.37 | 
27 | CCCn1c(OC)nc2c1c(=O)n(C)c(=O)n2C | -1.58 | 
28 | O=C1c2cccnc2C(=O)N1CNc1ccc(Cl)cc1 | 1.07 | 
29 | CNC(=O)c1ccc(-c2nn(C)c(=O)c3ccccc23)cc1 | -1.06 | 
30 | CCC(C(=O)O)N1C(=O)/C(=C/c2ccc(OC)cc2)SC1=S (centres undefined) | -2.97 (active) | 
31 | COc1cccc(/C=c2\sc3nc(=O)c(Cc4ccc(Cl)cc4)nn3c2=O)c1OC | -1.08 | 
32 | COc1ccc(S(=O)(=O)n2nc(-c3ccc(Cl)cc3)cc2N)cc1OC | 1.41 | 
33 | Cn1c(=O)c(=O)n(C)c2cc(S(=O)(=O)N3CCCC3C(=O)NC3CCCCC3)ccc21 (centres undefined) | 1.05 | 
34 | COc1cccc(CNc2nc3ccccc3n3cnnc23)c1 | 1.12 | 
35 | COc1cccc(C2C(C#N)=C(N)Oc3n[nH]c(-c4ccc(Br)cc4)c32)c1OC (centres undefined) | -1.08 | 
36 | O=C(Cn1ncc2c3ccccc3n(Cc3ccccc3)c2c1=O)N1CCOCC1 | -1.17 | 
37 | Cc1ccc(C)c(Nc2nc3ccccc3n3nnnc23)c1 | 1.43 | 
38 | CC1CCCC(NS(=O)(=O)c2cccc3cccnc23)C1C (centres undefined) | -3.72 (active) | 
39 | Clc1ccc(Nc2c(-c3c[nH]c4ccccc34)nc3cnccn23)cc1 | -1.4 | 
